Compound activity as filed in PubChem BioAssay.
Only some compounds are listed: those with a hit (about 0.97% of all), similar ones and a draw of the others.
Beta2AR agonist = activates human beta-2 adrenergic receptor causing internalization; P07550; Am2.2-beta2AR cells, FAP receptor internalization, flow cytometry; response, % (concentration not given with the values); actives 0.43% (n = 340,000); AID 504454;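 active = response above a set limit, near 3 SD of response in nonfluorescent compounds, cut at about 42% in these data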
NOD2-RIPK2 inh = NOD2-RIPK2 protein interaction inhibition; O43353; CHO BLA complementation NOD2-RIPK2, CCF4 ratio; inhibition, % at 4.98 µM; actives 0.38% (n = 360,000); AID 624267; in the data active = inhibition above about 21%;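 note: 0% = vehicle only and 100% = reference blocker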
TLR9-MyD88 block = inhibitors of human TLR9-MyD88 binding; CHO BLA complementation TLR9-MyD88, CCF4 FRET ratio; inhibition, % at 4.98 µM; actives 0.21% (n = 340,000); AID 504734;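 active = inhibition above the mean over all tested compounds plus 3 SD, cut at about 21% in these data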;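 note: 0% = DMSO only wells and 100% = clavulanate BLA inhibitor control wells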
Bfl-1 A1 inh = inhibitors of the anti-apoptotic protein A1, read as caspase activation; MEF A1-2A-BIM cells, Caspase-Glo 3/7 luminescence, 3 h; percent of clofoctol response, vehicle zero; caspase activation, % (test concentration not listed); actives 0.066% (n = 330,000); AID 2462;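 active = over half of replicate activation scores above 10%, or exactly half above 10 with the replicate mean above 10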
NTR1 agonist = activates human neurotensin receptor 1; P30989; NTR1-U2OS beta-arrestin-GFP spot imaging, agonist mode; activation, % at 20 µM; actives 0.17% (n = 330,000);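 active = activation at or above 40% of the spot to cytoplasm intensity ratio, with at least 20 cells analyzed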;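 note: 0% = DMSO without peptide and 100% = 100 nM NTR1 peptide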
TLR4-MyD88 BLA = TLR4-MyD88 interaction inhibition in cells. O00206+Q99836. HeLa CL3-4 TLR4/MyD88 BLA complementation, FRET ratio. inhibition, % at 8.4 µM. actives 0.18% (n = 200,000). AID 861; in the data active = inhibition above about 25%;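 note: 0% = vehicle and 100% = reference inhibitor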
NTR1 ag conf = confirmation of agonists of human NTR1; shares compounds with NTR1 agonist; NTR1-U2OS beta-arrestin-GFP translocation imaging; activation, % at 20 µM; actives 38% (n = 480); AID 504550;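 active = mean activation at 20 µM of at least 40%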;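 note: 0% = DMSO without peptide and 100% = 100 nM NTR1 peptide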
Active calls of the source: *.

Results for CCCS(=O)(=O)NC(=O)C1(C)CCN(C(=O)c2c(-c3ccccc3)noc2C)C1 (stereo not given) ?
NOD2-RIPK2 inh: -8.4

What do the screens show for `CN(C(=O)CC1C(=O)NCCN1CC1CCCCC1)C1CCOCC1` (stereo not given)?
Beta2AR agonist: 1.0; NOD2-RIPK2 inh: -18.1; TLR9-MyD88 block: 6.3; Bfl-1 A1 inh: 1.0; NTR1 agonist: -0.8

How did CCOC(=O)c1c(C)n(C)c2ccc(OCC(O)Cn3nc(C)c(Br)c3C)cc12 (stereo not given) do in these assays?
Beta2AR agonist: 12.5; NOD2-RIPK2 inh: -2.4; TLR9-MyD88 block: -7.0; Bfl-1 A1 inh: 0.2; NTR1 agonist: 40.9*; TLR4-MyD88 BLA: -7.2; NTR1 ag conf: 11.1

How did Cc1cc(NC(=O)CSc2nc(-c3cccs3)cc(C(F)(F)F)n2)no1 do in these assays?
Beta2AR agonist: -4.4; NOD2-RIPK2 inh: -13.2; TLR9-MyD88 block: 7.9; Bfl-1 A1 inh: 0.0; NTR1 agonist: 4.5; TLR4-MyD88 BLA: 6.3

How did COc1ccc(CCNC(=O)c2cc3c(=O)n4cccc(C)c4nc3n(Cc3ccco3)c2=N)cc1OC do in these assays?
Beta2AR agonist: 23.7; NOD2-RIPK2 inh: -1.4; TLR9-MyD88 block: 10.9; Bfl-1 A1 inh: -2.4; NTR1 agonist: 41.5*; NTR1 ag conf: 11.5

Results for CC1CCCCC1NC(=O)COC(=O)CN1C(=O)c2ccccc2C1=O (stereo not given) ?
Beta2AR agonist: -9.9; NOD2-RIPK2 inh: 7.5; TLR9-MyD88 block: 1.9; Bfl-1 A1 inh: -0.4; NTR1 agonist: -1.2

Results for Cc1nn(Cc2c(Cl)cccc2Cl)c(C)c1C(=O)NCc1ccc(C)n1C ?
Beta2AR agonist: -1.1; NOD2-RIPK2 inh: -13.4; TLR9-MyD88 block: -2.1; Bfl-1 A1 inh: 0.1; NTR1 agonist: 0.5; TLR4-MyD88 BLA: 9.1

How did Cc1ccc(Sc2c([N+](=O)[O-])c(=O)n(C)c3ccccc23)cc1 do in these assays?
Beta2AR agonist: 17.7; NOD2-RIPK2 inh: 1.2; TLR9-MyD88 block: -12.8; Bfl-1 A1 inh: 3.7; NTR1 agonist: 66.6*; NTR1 ag conf: 72.7*

How did O=C(Oc1ccc(Br)cc1C(=O)/C=C/c1ccccc1F)c1ccco1 do in these assays?
Beta2AR agonist: 57.6*; NOD2-RIPK2 inh: 13.6; TLR9-MyD88 block: 10.4; Bfl-1 A1 inh: 1.0; NTR1 agonist: 54.7*; TLR4-MyD88 BLA: -4.5; NTR1 ag conf: 40.3*

What do the screens show for `CCc1ccccc1N(C(=O)c1snc(C(N)=O)c1N)C(C(=O)NCC1CCCO1)c1ccc(OC)c(OC)c1` (stereo not given)?
Beta2AR agonist: -3.0; NOD2-RIPK2 inh: 3.1; TLR9-MyD88 block: -4.8; NTR1 agonist: -0.8

What do the screens show for `COC(=O)COc1ccc(NC(=O)Cn2nc(-c3ccccc3)c3ccccc3c2=O)cc1`?
Beta2AR agonist: 10.3; NOD2-RIPK2 inh: 1.5; TLR9-MyD88 block: -4.5; Bfl-1 A1 inh: -0.1; NTR1 agonist: 60.7*; TLR4-MyD88 BLA: -9.7; NTR1 ag conf: 14.8

Results for CN(C(=O)COC(=O)c1ccc[nH]c1=O)C1CCCCC1 ?
Beta2AR agonist: 6.8; NOD2-RIPK2 inh: -7.5; TLR9-MyD88 block: 8.5; Bfl-1 A1 inh: -2.0; NTR1 agonist: 2.0; TLR4-MyD88 BLA: -16.1

How did COc1cc2c(C#N)c(N3CCCC3)nc(N)c2c(N)n1 do in these assays?
Beta2AR agonist: -8.3; NOD2-RIPK2 inh: -8.7; TLR9-MyD88 block: -8.7; Bfl-1 A1 inh: 0.5; NTR1 agonist: 6.3

Results for CC(C)C(=O)Nc1c(-c2ccccc2F)c(=O)c2ccccc2n1C ?
Beta2AR agonist: 0.9; NOD2-RIPK2 inh: 2.5; TLR9-MyD88 block: -2.3; Bfl-1 A1 inh: -0.8; NTR1 agonist: -0.3

What do the screens show for `O=C(NCc1ccccc1)C1CCC(CNS(=O)(=O)c2cccs2)CC1` (stereo not given)?
Beta2AR agonist: -3.1; NOD2-RIPK2 inh: -14.4; TLR9-MyD88 block: 3.6; Bfl-1 A1 inh: 0.0; NTR1 agonist: 42.0*; NTR1 ag conf: -3.5

Results for Cc1ccccc1-n1c(=O)[nH]c(=O)c2c(N)c(C(=O)c3ccc(Cl)cc3)sc21 ?
Beta2AR agonist: 15.1; NOD2-RIPK2 inh: -11.0; TLR9-MyD88 block: -0.8; Bfl-1 A1 inh: -0.7; NTR1 agonist: 40.2*; TLR4-MyD88 BLA: -15.9; NTR1 ag conf: 10.0

Results for Cc1c(C)c2cc(Cl)c(OCC(=O)NCCCN3CCCC3=O)cc2oc1=O ?
NOD2-RIPK2 inh: 12.2; TLR9-MyD88 block: -2.7

Results for Cc1ccc(OCC(=O)N/N=C\c2cn(Cc3ccccc3)c3ccccc23)cc1C ?
Beta2AR agonist: 3.8; NOD2-RIPK2 inh: -12.8; TLR9-MyD88 block: -9.0; Bfl-1 A1 inh: 0.0; NTR1 agonist: 40.6*; TLR4-MyD88 BLA: 11.1; NTR1 ag conf: 5.1

How did CCOc1ccc(C(C(=O)NCC2CCCO2)N(C(=O)c2snc(C(N)=O)c2N)c2ccc(F)cc2)cc1 (stereo not given) do in these assays?
Beta2AR agonist: 4.3; NOD2-RIPK2 inh: -3.1; TLR9-MyD88 block: -11.7; Bfl-1 A1 inh: 0.4; NTR1 agonist: 44.5*; NTR1 ag conf: 4.2

What do the screens show for `O=C(Nc1ccc(Cl)c(Cl)c1)Nc1nc(-c2ccccc2)cs1`?
Beta2AR agonist: 0.1; NOD2-RIPK2 inh: 0.3; TLR9-MyD88 block: -8.5; Bfl-1 A1 inh: -1.1; NTR1 agonist: 47.1*; TLR4-MyD88 BLA: 0.7; NTR1 ag conf: 20.8

How did N=c1c(C(=O)NCc2ccc(F)cc2)cc2c(=O)n3ccccc3nc2n1Cc1ccco1 do in these assays?
Beta2AR agonist: 3.5; NOD2-RIPK2 inh: 3.4; TLR9-MyD88 block: 3.8; Bfl-1 A1 inh: 0.1; NTR1 agonist: 41.3*; TLR4-MyD88 BLA: 12.9; NTR1 ag conf: 22.1

How did CCN(CC)c1ccc(C=C2C(=O)OC(c3ccccc3)OC2=O)cc1 (stereo not given) do in these assays?
Beta2AR agonist: 2.5; NOD2-RIPK2 inh: 6.6; TLR9-MyD88 block: 8.0; Bfl-1 A1 inh: -1.0; NTR1 agonist: 0.7; TLR4-MyD88 BLA: 4.5

How did O=C(Nc1ccc(-c2noc(-c3cccs3)n2)cc1)c1cccnc1 do in these assays?
Beta2AR agonist: -0.6; NOD2-RIPK2 inh: -6.1; TLR9-MyD88 block: 0.2; Bfl-1 A1 inh: -1.6; NTR1 agonist: 46.8*; TLR4-MyD88 BLA: 6.1; NTR1 ag conf: 8.6

What do the screens show for `COc1ccc(C(=O)N/N=C(\Cc2ncc[nH]2)c2ccccc2)cc1`?
Beta2AR agonist: 0.3; NOD2-RIPK2 inh: -6.5; TLR9-MyD88 block: -0.7; Bfl-1 A1 inh: -1.2; NTR1 agonist: 0.6; TLR4-MyD88 BLA: 7.8
